Compounds with a hit are over-represented: about 8.7% of the library has one in this group of screens.
Cav3 T inh: Cav3.2 calcium influx blockers – cell-based, Fluo-4 calcium fluorescence, FDSS, MLSMR library, primary screen; Voltage-dependent T-type calcium channel subunit alpha-1H (Homo sapiens), O95180; Cav3.2-expressing cells; hits give low values; B-score at 10 µM; 100,000 tested, 4% active;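 active = single-dose well whose peak fluorescence ratio is a statistical outlier from its plate by either plate-standardised score or position-corrected B-score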
PostGolgi yeast: phenotypic screen on post-Golgi transport, primary screen; inhibition, % at 10 µM; AID 739, 2007; post-Golgi transport phenotypic cell assay; 98,000 tested, 0.9% active;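 note: yeast cells grown in 1536-well plates; yeast grown about 18 h at 30C before absorbance read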
DAT uptake mod: changed hDAT dopamine uptake under cocaine IC80, either direction, primary screen, cocaine antagonist project, cell-based, LLC-PK1 hDAT, [14C]-dopamine uptake, MLSMR; B-score at 10 µM; 110,000 tested, 1.3% active; Sodium-dependent dopamine transporter (Homo sapiens), Q01959; LLC-PK1 hDAT cells, [14C]-dopamine uptake with cocaine IC80; actives deviate in either direction;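 active = Z score or B-score, a plate-position-corrected score, falls beyond the plate's 99.7% confidence bounds, in either direction; inactive = both scores lie inside the 99.7% bounds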;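 note: scored against the spread of the other compound wells on the same plate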
PostGolgi ctrl: growth inhibition of yeast control strain, primary screen, counter-screen for post-Golgi transport modulator project. efflux-deficient yeast background strain, growth absorbance A615, 16 h. inhibition, % at 10 µM. 98,000 tested, 5% active. AID 738, 2007
TNAP act DEA: human TNAP enzyme activators, primary screen, biochemical, luminescent, intermediate phosphate acceptor level; purified TNAP, CDP-star luminescence, 100 mM DEA, 30 min; hits give high values; scale: 0 levamisole-inhibited, 1 vehicle-only enzyme; activation factor at 20 µM; 64,000 tested, under 10 active; Alkaline phosphatase, tissue-nonspecific isozyme (Homo sapiens), P05186;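 active = activation factor of at least 2 at 20 µM, relative to controls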
Smad3 FoxH1 inh: Smad3/FoxH1 peptide binding inhibitors, primary screen, biochemical, TR-FRET; Mothers against decapentaplegic homolog 3 (Homo sapiens), P84022; TR-FRET Smad3/Dy647-FoxH1 peptide binding, europium anti-His; inhibition, % at 25 µM; 88,000 tested, 0.29% active;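 active = compounds that reduce the energy-transfer binding signal between the protein and its labelled peptide by more than half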;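 note: 0% = Smad3 plus labelled peptide maximal FRET and 100% = peptide-only background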
* marks the source's active call; other numbers are inactive results. Cut-off read from the data, not from the text of the source, unless noted: active = inhibition above about 30%; inactive = the rest.

What do the screens show for `O=c1ccn([C@H]2C[C@H](O)[C@@H](CO)O2)c(=O)[nH]1`?
Cav3 T inh: -1.02; DAT uptake mod: -1.44

What do the screens show for `O=C(CSc1ccc(Cl)cc1)N1CCN(c2ccc([N+](=O)[O-])cc2Cl)CC1`?
Cav3 T inh: -3.71; PostGolgi yeast: 81.8*; DAT uptake mod: -0.939; PostGolgi ctrl: 77.7*

What do the screens show for `Cc1ccc(Cn2ccc(NC(=O)c3cc(-c4ccc5c(c4)OCO5)on3)n2)cc1`?
Cav3 T inh: 0.015; PostGolgi yeast: 1.5; DAT uptake mod: -0.916; PostGolgi ctrl: 34.6*; TNAP act DEA: 1.1; Smad3 FoxH1 inh: 3.7

Results for CCC(C)NC(=O)N[C@@H](CCSC)C(=O)OC (stereo not given in full) ?
Cav3 T inh: 0.778; PostGolgi yeast: 0.0; DAT uptake mod: -1.84; PostGolgi ctrl: 1.3; Smad3 FoxH1 inh: -1.7

Results for CCNC(=O)n1nccc1C(C)Oc1cccc(C(F)(F)F)c1 (stereo not given) ?
Cav3 T inh: -1.67; PostGolgi yeast: -5.5; DAT uptake mod: -0.919; PostGolgi ctrl: 34.6*

Results for CCOC(=O)c1c(C)[nH]c2c1cc(O)c1ccccc12 ?
Cav3 T inh: -0.165; PostGolgi yeast: 2.9; DAT uptake mod: 1.16; PostGolgi ctrl: 7.3; Smad3 FoxH1 inh: 23.9

How did COc1ccc(CCNC(=O)CCS(=O)(=O)c2ccc(C)cc2)cc1OC do in these assays?
Cav3 T inh: 0.694; PostGolgi yeast: 3.1; DAT uptake mod: -0.416; PostGolgi ctrl: -0.3; Smad3 FoxH1 inh: -5.6

Results for CCOC(=O)c1cccc(C(=O)OCC)n1 ?
Cav3 T inh: 0.0671; PostGolgi yeast: -3.5; DAT uptake mod: 0.0534; PostGolgi ctrl: 5.5; TNAP act DEA: 1; Smad3 FoxH1 inh: 0.4

What do the screens show for `CCCCc1nc(N2CCOCC2)c(C#N)c2c1CCCC2`?
Cav3 T inh: -2.57; PostGolgi yeast: 4.8; DAT uptake mod: 0.876; PostGolgi ctrl: 24.6; TNAP act DEA: 0.9; Smad3 FoxH1 inh: -0.2

Results for COc1ccc(S(=O)(=O)N2CCN(CC(=O)Nc3cc(OC)cc(OC)c3)CC2)cc1 ?
PostGolgi yeast: -2.1; PostGolgi ctrl: 17.1; TNAP act DEA: 0.9; Smad3 FoxH1 inh: 6.3

Results for O=C(/C=C/c1cccc([N+](=O)[O-])c1)NCCSc1ccccc1 ?
Cav3 T inh: -3.74*; PostGolgi yeast: -6.7; DAT uptake mod: 0.77; PostGolgi ctrl: 9.7

What do the screens show for `O=S(=O)(c1ccc(F)cc1)n1ccc2cccnc21`?
Cav3 T inh: 0.373; PostGolgi yeast: -3.5; DAT uptake mod: 0.94; PostGolgi ctrl: 3.8

How did COc1cc(C(=O)Sc2ccc(C)cc2)cc(OC)c1OC do in these assays?
PostGolgi yeast: 15.4; PostGolgi ctrl: 45.3*

How did O=c1c2ccccc2ncn1CCCSc1ccc(Cl)cc1 do in these assays?
Cav3 T inh: -1.51; PostGolgi yeast: 0.0; DAT uptake mod: 1.87; PostGolgi ctrl: 42.3*

What do the screens show for `CCc1nc2ccccc2c(C(=O)OCC(=O)Nc2cccc(S(=O)(=O)N3CCOCC3)c2)c1C`?
Cav3 T inh: -1.36; PostGolgi yeast: -4.2; DAT uptake mod: 0.234; PostGolgi ctrl: 2.6; Smad3 FoxH1 inh: 89.2*

How did Cc1cc(C)nc(NC2=NCC(=O)N2c2cccc(Cl)c2)n1 do in these assays?
Cav3 T inh: -0.429; PostGolgi yeast: -0.7; DAT uptake mod: 0.081; PostGolgi ctrl: -4.1; TNAP act DEA: 0.8; Smad3 FoxH1 inh: -4.4

Results for CC1(C)CC(=O)C2=C(C1)NC(=O)CC2C(=O)NCc1ccc(F)cc1 (stereo not given) ?
Cav3 T inh: 0.636; PostGolgi yeast: 1.4; DAT uptake mod: -1.15; PostGolgi ctrl: 0.5; TNAP act DEA: 0.9; Smad3 FoxH1 inh: 10.9

How did CCc1nnc(NC(=O)c2ccc3c(c2)C(=O)N(CC(C)C)C3=O)s1 do in these assays?
Cav3 T inh: 0.446; DAT uptake mod: 0.0612; Smad3 FoxH1 inh: 14.8

How did CCCCNc1nc2ccccc2n1CC(=O)N1CCc2ccccc2C1 do in these assays?
Cav3 T inh: -1.54; PostGolgi yeast: -0.8; DAT uptake mod: -0.0862; PostGolgi ctrl: -4.1; TNAP act DEA: 1; Smad3 FoxH1 inh: -0.8

Results for O=C(/C=C/c1ccc(Cl)cc1)NCCSc1ccccc1 ?
PostGolgi yeast: -2.8; PostGolgi ctrl: -10.6

How did Cc1cc(N2CCN(C(=O)c3ccco3)CC2)nc(-c2ccccc2)n1 do in these assays?
Cav3 T inh: 1.34; DAT uptake mod: -0.523; TNAP act DEA: 1; Smad3 FoxH1 inh: 16.1

How did COc1ccc(C(=O)/C=C/c2ccc(O)cc2)c(O)c1CC=C(C)C do in these assays?
Cav3 T inh: 1.02; DAT uptake mod: -0.904

How did O=C(CCCc1ccccc1)Nc1cccc2c1CCCC2 do in these assays?
Cav3 T inh: 0.0353; PostGolgi yeast: -1.0; DAT uptake mod: -0.336; PostGolgi ctrl: 36.8*; Smad3 FoxH1 inh: 5.3

How did Nc1c(C(=O)OCC2CCCO2)c2nc3ccccc3nc2n1C1CCCC1 (stereo not given) do in these assays?
Cav3 T inh: -2.9; PostGolgi yeast: 9.0; DAT uptake mod: 1.66; PostGolgi ctrl: 48.2*; TNAP act DEA: 0.9; Smad3 FoxH1 inh: -7.2

Results for O[C@@H](C1=C/C(=C\c2ccncc2)c2ccccc21)c1ccncc1 ?
Smad3 FoxH1 inh: 76.3*

Results for CCOC(=O)CN1N=C(/C=C/c2ccc(C)cc2)CCC1=O ?
Cav3 T inh: 0.387; PostGolgi yeast: 6.6; DAT uptake mod: -0.101; PostGolgi ctrl: 13.9

What do the screens show for `Cc1cc(C)c(C(=O)CSC2=NC(N)=C(C#N)C3(CCCCC3)C2C(N)=O)cc1C` (stereo not given)?
Cav3 T inh: -1.4; PostGolgi yeast: -1.3; DAT uptake mod: 1.94; PostGolgi ctrl: 7.1; Smad3 FoxH1 inh: 6.2

Results for NC(=O)c1ccc(C(F)(F)F)n(Cc2ccc(Cl)cc2)c1=O ?
Cav3 T inh: 1.05; PostGolgi yeast: -2.5; DAT uptake mod: -0.471; PostGolgi ctrl: 20.3

Bioassay records deposited in PubChem by several laboratories.
